Experimental data taken from the supplement of paper PMC10849652.
The full data set covers some 7,900 targets. This sample favours those with a hit. About 0.6% of all pairs of compound and target were hits. Values without a mark were called inactive.

Assays:
Experiment in all cases: log2 fold change, soluble protein after heating vs DMSO (PISA); higher = thermal stabilisation; K562 cells, 10 uM, 30 min; active = over 0.2 and 3.5 SD of the protein, either way, in both replicates (recomputed)
[1] = compound: Cc1ccc(NC(=O)c2ccc(CN3CC[C@H](N(C)C)C3)c(C(F)(F)F)c2)cc1Nc1nccc(-c2cncnc2)n1 [bafetinib]
Method in brief: (§1)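 Soluble protein was defined as the supernatant after 21,000xg for 90 min. It came from K562 cells at 2×10^6 cells/mL given 10 μM compound for 30 min, heated in aliquots for 3 min across 48°C-58°C, pooled, and extracted in PBS with 0.5% NP-40 at 4°C, and was quantified by TMTpro 16plex LC-MS/MS with equalised channel sums. Thermal stability against control samples, from duplicates, is reported as log2 fold change.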

[2] = compound: Cc1cccc(CC(=O)N2CCc3c2ccc(-c2cn(C)c4ncnc(N)c24)c3F)n1
Method in brief: as §1

[3] = compound: Cc1cn(-c2cc(NC(=O)c3ccc(C)c(Nc4nccc(-c5cccnc5)n4)c3)cc(C(F)(F)F)c2)cn1 [nilotinib]
Method in brief: as §1

[4] = compound: Cc1nc(Nc2n[nH]c3c2CN(C(=O)N[C@H](CN(C)C)c2ccccc2)C3(C)C)c2sccc2n1
Method in brief: as §1

[5] = compound: Cc1nc(Nc2ncc(C(=O)Nc3c(C)cccc3Cl)s2)cc(N2CCN(CCO)CC2)n1 [dasatinib]
Method in brief: as §1

[6] = compound: Cc1ncc(-c2ccnc(Nc3ccc(S(C)(=O)=O)cc3)n2)n1C(C)C
Method in brief: as §1

[7] = compound: Cn1cc(-c2ccc3c(c2)CCN3C(=O)Cc2cccc(C(F)(F)F)c2)c2c(N)ncnc21
Method in brief: as §1

[8] = compound: Cn1cc(-c2ccc3nnc(C(F)(F)c4ccc5ncccc5c4)n3n2)cn1
Method in brief: as §1

[9] = compound: Cn1cncc1[C@@](N)(c1ccc(Cl)cc1)c1ccc2c(c1)c(-c1cccc(Cl)c1)cc(=O)n2C [tipifarnib]
Method in brief: as §1

[10] = compound: FC(F)(F)c1ccc(/C=C/c2nc(COc3ccc(CCCCn4ccnn4)cc3)co2)cc1 [mubritinib]
Method in brief: as §1

Sequence of UniProt Q9UMY4 (Q9UMY4 whole entry, looked up): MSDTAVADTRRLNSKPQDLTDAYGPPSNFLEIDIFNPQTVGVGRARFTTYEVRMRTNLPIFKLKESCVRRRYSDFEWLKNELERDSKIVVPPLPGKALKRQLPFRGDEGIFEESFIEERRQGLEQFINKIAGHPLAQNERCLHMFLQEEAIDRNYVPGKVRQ
Sequence of UniProt Q6ZRS2 (Q6ZRS2 whole entry, looked up): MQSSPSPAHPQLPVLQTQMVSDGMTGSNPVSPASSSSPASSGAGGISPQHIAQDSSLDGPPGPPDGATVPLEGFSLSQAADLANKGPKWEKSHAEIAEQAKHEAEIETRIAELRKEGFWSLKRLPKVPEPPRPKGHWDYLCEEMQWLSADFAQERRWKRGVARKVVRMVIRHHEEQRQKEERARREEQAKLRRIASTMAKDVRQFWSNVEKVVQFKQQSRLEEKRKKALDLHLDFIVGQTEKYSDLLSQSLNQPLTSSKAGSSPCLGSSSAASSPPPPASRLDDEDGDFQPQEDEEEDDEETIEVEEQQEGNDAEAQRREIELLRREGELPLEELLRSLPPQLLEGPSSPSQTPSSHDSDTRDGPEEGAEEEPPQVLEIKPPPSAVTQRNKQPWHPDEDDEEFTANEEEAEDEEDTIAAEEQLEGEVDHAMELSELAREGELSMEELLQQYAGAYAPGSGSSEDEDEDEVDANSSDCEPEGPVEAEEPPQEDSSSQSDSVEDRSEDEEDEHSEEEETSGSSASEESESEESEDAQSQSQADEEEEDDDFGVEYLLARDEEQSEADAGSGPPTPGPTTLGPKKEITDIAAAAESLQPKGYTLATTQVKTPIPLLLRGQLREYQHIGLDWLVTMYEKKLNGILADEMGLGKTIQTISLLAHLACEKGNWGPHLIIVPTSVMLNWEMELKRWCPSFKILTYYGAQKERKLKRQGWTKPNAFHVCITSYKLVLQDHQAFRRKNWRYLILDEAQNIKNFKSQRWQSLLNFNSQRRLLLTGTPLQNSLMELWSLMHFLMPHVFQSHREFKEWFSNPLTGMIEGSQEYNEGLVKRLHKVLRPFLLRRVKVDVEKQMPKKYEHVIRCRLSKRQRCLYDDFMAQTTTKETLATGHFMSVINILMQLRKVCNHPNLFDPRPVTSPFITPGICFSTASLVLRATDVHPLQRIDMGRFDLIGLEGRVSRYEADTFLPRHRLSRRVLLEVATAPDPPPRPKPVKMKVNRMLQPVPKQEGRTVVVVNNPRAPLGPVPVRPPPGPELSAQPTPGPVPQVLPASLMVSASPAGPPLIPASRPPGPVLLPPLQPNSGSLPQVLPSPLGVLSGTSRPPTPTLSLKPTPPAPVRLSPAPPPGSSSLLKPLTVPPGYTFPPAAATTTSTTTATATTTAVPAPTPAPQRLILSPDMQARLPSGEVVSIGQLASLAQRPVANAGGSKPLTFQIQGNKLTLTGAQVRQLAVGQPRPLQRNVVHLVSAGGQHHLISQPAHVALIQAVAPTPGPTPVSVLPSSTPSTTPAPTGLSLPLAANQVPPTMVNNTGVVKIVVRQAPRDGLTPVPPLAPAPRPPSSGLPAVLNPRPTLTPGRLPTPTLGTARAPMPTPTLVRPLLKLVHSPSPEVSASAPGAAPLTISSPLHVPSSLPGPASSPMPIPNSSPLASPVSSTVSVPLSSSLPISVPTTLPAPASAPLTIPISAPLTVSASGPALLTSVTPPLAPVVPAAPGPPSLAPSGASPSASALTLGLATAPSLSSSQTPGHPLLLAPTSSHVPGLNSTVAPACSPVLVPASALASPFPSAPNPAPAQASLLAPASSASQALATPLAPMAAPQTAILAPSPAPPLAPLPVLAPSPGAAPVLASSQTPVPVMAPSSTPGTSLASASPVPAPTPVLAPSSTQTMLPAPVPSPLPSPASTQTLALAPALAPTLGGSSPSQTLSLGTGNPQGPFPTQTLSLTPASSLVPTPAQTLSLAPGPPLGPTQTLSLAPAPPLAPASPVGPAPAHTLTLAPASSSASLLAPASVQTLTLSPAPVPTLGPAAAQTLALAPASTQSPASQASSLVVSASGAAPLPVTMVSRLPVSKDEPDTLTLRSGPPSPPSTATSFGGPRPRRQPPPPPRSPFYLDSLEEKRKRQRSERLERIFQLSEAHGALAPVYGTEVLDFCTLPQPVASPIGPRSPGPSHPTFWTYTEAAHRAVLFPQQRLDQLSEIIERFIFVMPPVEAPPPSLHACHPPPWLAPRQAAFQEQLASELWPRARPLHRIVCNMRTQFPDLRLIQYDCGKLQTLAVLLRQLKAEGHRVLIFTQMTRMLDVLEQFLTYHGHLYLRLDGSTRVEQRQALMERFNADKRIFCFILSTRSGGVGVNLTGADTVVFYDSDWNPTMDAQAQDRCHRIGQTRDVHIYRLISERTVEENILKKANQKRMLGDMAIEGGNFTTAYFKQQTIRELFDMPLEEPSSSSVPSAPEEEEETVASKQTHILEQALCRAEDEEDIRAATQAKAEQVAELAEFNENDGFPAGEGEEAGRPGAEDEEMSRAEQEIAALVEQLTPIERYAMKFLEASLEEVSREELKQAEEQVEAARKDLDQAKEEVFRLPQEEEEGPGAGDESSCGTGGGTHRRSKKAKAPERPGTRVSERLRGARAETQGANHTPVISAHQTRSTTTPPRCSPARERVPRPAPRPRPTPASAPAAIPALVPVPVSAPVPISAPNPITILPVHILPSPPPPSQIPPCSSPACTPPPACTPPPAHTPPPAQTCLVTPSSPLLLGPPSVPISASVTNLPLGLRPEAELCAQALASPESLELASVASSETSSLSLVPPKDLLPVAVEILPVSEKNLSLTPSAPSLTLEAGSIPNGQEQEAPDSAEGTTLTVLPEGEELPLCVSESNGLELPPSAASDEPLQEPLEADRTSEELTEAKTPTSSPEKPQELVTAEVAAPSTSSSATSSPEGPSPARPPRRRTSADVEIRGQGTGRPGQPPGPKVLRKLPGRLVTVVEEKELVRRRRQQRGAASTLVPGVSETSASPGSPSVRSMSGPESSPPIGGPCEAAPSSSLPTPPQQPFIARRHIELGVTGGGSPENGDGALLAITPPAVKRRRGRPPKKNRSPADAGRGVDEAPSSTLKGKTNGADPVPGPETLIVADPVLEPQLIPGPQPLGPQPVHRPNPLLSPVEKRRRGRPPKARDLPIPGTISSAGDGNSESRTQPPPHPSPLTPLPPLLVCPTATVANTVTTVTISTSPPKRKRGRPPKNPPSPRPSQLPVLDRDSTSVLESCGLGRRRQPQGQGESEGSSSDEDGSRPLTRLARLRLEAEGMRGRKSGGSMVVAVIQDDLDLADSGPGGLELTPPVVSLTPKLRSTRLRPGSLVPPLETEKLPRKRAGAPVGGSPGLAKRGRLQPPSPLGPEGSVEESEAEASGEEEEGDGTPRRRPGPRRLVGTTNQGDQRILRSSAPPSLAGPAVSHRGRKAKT
Sequence of UniProt Q16385 (Q16385 whole entry, looked up): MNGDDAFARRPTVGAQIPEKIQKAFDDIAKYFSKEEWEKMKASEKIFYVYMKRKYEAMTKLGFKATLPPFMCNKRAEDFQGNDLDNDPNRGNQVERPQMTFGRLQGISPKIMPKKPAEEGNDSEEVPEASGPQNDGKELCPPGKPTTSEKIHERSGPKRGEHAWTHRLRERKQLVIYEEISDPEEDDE
Sequence of UniProt O43615 (O43615 whole entry, looked up): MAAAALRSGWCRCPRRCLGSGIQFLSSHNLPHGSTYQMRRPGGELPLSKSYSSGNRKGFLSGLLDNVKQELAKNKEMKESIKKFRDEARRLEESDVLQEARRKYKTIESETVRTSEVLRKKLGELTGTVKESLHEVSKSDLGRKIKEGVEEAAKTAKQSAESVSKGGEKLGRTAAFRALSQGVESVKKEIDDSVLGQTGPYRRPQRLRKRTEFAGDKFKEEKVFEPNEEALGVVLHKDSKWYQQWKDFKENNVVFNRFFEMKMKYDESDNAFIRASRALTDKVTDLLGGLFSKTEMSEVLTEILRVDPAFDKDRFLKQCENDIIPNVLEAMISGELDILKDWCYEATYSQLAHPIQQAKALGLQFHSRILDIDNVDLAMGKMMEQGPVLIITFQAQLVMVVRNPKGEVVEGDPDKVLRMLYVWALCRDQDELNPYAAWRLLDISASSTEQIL
Sequence of UniProt Q9BUA3 (Q9BUA3 whole entry, looked up): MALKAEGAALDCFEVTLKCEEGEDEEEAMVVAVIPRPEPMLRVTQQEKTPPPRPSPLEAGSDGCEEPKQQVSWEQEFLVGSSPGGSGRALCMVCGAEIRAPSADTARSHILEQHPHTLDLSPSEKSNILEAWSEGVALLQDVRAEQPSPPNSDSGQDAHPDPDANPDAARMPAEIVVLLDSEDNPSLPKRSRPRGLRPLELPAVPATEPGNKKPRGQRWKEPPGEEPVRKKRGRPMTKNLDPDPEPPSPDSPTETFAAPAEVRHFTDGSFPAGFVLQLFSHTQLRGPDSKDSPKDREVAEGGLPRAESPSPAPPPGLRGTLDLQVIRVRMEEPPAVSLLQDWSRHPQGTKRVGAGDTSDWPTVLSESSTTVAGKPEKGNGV
Sequence of UniProt Q969G3 (Q969G3 whole entry, looked up): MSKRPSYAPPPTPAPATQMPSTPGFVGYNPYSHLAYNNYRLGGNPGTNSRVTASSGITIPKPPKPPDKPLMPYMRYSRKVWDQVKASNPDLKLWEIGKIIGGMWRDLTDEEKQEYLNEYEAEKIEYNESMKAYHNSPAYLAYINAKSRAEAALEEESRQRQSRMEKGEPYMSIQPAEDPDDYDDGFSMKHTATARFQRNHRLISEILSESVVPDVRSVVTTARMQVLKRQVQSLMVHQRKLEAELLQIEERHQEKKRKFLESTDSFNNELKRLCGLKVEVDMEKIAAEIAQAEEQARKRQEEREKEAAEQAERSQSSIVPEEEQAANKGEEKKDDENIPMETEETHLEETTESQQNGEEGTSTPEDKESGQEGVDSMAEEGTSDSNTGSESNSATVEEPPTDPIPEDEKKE
Sequence of UniProt P62318 (P62318 whole entry, looked up): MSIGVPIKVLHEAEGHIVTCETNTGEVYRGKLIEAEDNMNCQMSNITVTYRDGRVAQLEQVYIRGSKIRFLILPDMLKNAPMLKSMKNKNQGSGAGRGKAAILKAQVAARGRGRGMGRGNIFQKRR

Target | log2 fold change [1] | log2 fold change [2] | log2 fold change [3] | log2 fold change [4] | log2 fold change [5] | log2 fold change [6] | log2 fold change [7] | log2 fold change [8] | log2 fold change [9] | log2 fold change [10]
SRP68 (UniProt Q9UHB9) | 0.043 | 0.054 | -0.118 | -0.063 | -0.098 | 0.055 | -0.026 | -0.08 | -0.119 | 0.012
SPTBN4 (UniProt Q9H254) | -0.036 | -0.044 | -0.167 | 0.027 | 0.017 | -0.04 | -0.014 | 0.03 | -0.09 | 0.066
SRCAP (UniProt Q6ZRS2) | -0.057 | -0.001 | 0.072 | 0.152 | -0.038 | -0.007 | -0.061 | 0.037 | 0.083 | 0.05
SNRPD3 (UniProt P62318) | 0.013 | -0.077 | 0.034 | 0.077 | 0.08 | 0.107 | -0.097 | -0.06 | 0.024 | 0.011
SSX2 (UniProt Q16385) | -0.098 | -0.011 | 0.003 | -0.061 | 0.014 | -0.042 | -0.039 | 0.012 | -0.015 | -0.048
SNX2 (UniProt O60749) | -0.153 | 0.088 | -0.168 | 0 | -0.134 | -0.275 | 0.101 | 0.021 | -0.056 | 0.044
TIMM44 (UniProt O43615) | -0.355 (active) | 0.045 | -0.062 | -0.066 | -0.192 | 0.006 | 0.026 | -0.002 | -0.054 | 0.001
SNUPN (UniProt O95149) | -0.031 | 0.006 | -0.025 | -0.009 | -0.051 | 0.018 | 0.013 | -0.054 | 0.003 | 0.06
SNX12 isoform 1 (UniProt Q9UMY4) | -0.067 | 0.042 | -0.038 | -0.016 | -0.043 | -0.191 | 0.038 | 0.008 | -0.015 | -0.009
STAM2 (UniProt O75886) | -0.067 | 0.014 | 0.007 | -0.077 | 0.044 | -0.008 | 0.016 | 0.009 | -0.012 | 0.019
SNX5 (UniProt Q9Y5X3) | -0.154 | 0.11 | -0.078 | 0.006 | -0.169 | -0.314 | 0.05 | 0.001 | -0.027 | 0.082
STOM (UniProt P27105) | -0.01 | 0.043 | 0.039 | -0.007 | 0.039 | -0.03 | -0.043 | 0.055 | 0.031 | -0.008
TFRC (UniProt P02786) | -0.277 (active) | -0.038 | -0.005 | -0.043 | 0.009 | -0.018 | 0.012 | 0.027 | -0.004 | 0.052
TBC1D5 isoform 2 (UniProt Q92609) | -0.126 | 0.017 | -0.076 | -0.052 | -0.232 | 0.007 | -0.067 | -0.005 | -0.177 | -0.017
TFR2 (UniProt Q9UP52) | -0.226 (active) | -0.012 | 0.012 | -0.074 | 0.006 | -0.026 | -0.019 | 0.054 | 0.025 | 0.041
SMARCE1 (UniProt Q969G3) | -0.181 | 0.041 | -0.191 | 0.16 | -0.07 | -0.055 | -0.056 | -0.09 | -0.082 | -0.274
TEX264 (UniProt Q9Y6I9) | 0.391 | 0.007 | 0.241 | 0.111 | 0.265 | 0.845 (active) | 0.047 | 0.114 | -0.006 | 0.047
SLC27A4 (UniProt Q6P1M0) | -0.026 | 0.022 | -0.098 | -0.101 | -0.113 | 0.011 | 0.003 | 0.009 | 0.124 | 0.598 (active)
TAOK3 (UniProt Q9H2K8) | -0.066 | 0.012 | -0.05 | 0.03 | -0.048 | -0.048 | 0.025 | -0.009 | -0.026 | 0.018
ST6GAL1 (UniProt P15907) | 0.001 | 0.029 | 0.168 | -0.048 | 0.131 | -0.001 | 0.007 | -0.02 | 0.128 | -0.023
STXBP2 isoform 3 (UniProt Q15833) | 0.088 | 0.096 | -0.099 | -0.147 | -0.131 | -0.014 | 0.073 | 0.086 | -0.086 | 0.164
TIAL1 isoform 2 (UniProt Q01085) | -0.072 | -0.028 | -0.023 | 0.036 | -0.021 | 0.074 | 0.009 | -0.001 | 0.015 | 0.013
TENT5C (UniProt Q5VWP2) | -0.055 | 0.009 | 0.002 | 0.02 | -0.122 | 0.005 | -0.286 | 0.028 | -0.02 | 0.014
SPINDOC (UniProt Q9BUA3) | -0.149 | -0.031 | 0.049 | -0.458 (active) | -0.105 | -0.127 | -0.085 | -0.044 | 0.046 | 0.04
SLC6A6 (UniProt P31641) | -0.001 | -0.018 | 0.064 | -0.015 | -0.069 | 0.068 | -0.011 | -0.006 | 0.002 | 0.024
SUGP1 (UniProt Q8IWZ8) | -0.033 | 0.012 | -0.019 | -0.058 | -0.139 | -0.043 | 0.08 | -0.012 | -0.007 | 0.063
THRAP3 (UniProt Q9Y2W1) | 0.052 | -0.025 | 0.049 | -0.177 | -0.009 | 0 | -0.045 | -0.033 | 0.118 | 0.063
SLC4A2 (UniProt P04920) | -0.101 | -0.037 | 0.027 | -0.165 | -0.125 | 0.043 | 0.023 | -0.045 | -0.068 | 0.029
SPG21 (UniProt Q9NZD8) | 0.158 | -0.129 | -0.173 | -0.06 | -0.087 | 0.171 | 0.022 | 0.027 | -0.115 | -0.042
